The values below come from the supplement of paper PMC10849652.

What all share (test): log2 fold change, soluble protein after heating vs DMSO (PISA); higher = thermal stabilisation; K562 lysate, 10 uM; active = over 0.2 and 3.5 SD of the protein, either way, in both replicates (recomputed)
Compound in one assay: CN1CC[C@H](c2c(O)cc(O)c3c(=O)cc(-c4ccccc4Cl)oc23)[C@H](O)C1 [alvocidib]
In outline: (§1)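 Dounce homogenisation of K562 pellets in PBS pH 7.4 with 1 mM MgCl2 produced a crude extract, used at 1 mg/mL protein. Exposure to 10 μM compound lasted 30 min, and aliquots were then heated for 3 min across 48°C-58°C, pooled and brought to 0.5% NP-40 at 4°C. The supernatant after 21,000xg for 90 min was quantified by TMTpro 16plex LC-MS/MS with channel sums equalised. Duplicate values are given as log-two fold change in thermal stability relative to solvent controls.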

Compound in the next assay: COC(=O)N[C@@H](C)CNc1nccc(-c2cn(C(C)C)nc2-c2cc(Cl)cc(NS(C)(=O)=O)c2F)n1 [encorafenib]
In outline: as §1

Compound in assay [1]: COC(=O)[C@H](CCSC)NC(=O)C1=C(C=C(C=C1)NC[C@H](CS)N)C2=CC=CC=C2
In outline: as §1

Compound in another assay: CN1CCc2c(c3ccccc3n2Cc2ccc(C(=O)NO)cc2)C1 [Tubastatin A]
A digest of the protocol:
as §1

Compound in assay [2]: CNC(=O)C1=CC=CC=C1NC2=NC(=NC=C2Cl)NC3=C(C=C(C=C3)N4CCOCC4)OC
In outline:
as §1

Compound in the next assay: CNC(=O)c1ccc(Nc2ncc(C(F)(F)F)c(NCc3nccnc3N(C)S(C)(=O)=O)n2)cc1 [defactinib]
In outline: as §1

Compound in assay [3]: CNc1nc(-c2ccc3c(N)n[nH]c3c2)cc(N2C[C@@H](C(=O)NC3CCCCC3)CC[C@H]2C)n1
A digest of the protocol:
as §1

Compound in another assay: COc1cc(Nc2ncc3c(n2)-c2ccc(Cl)cc2C(c2c(F)cccc2OC)=NC3)ccc1C(=O)O [alisertib]
A digest of the protocol: as §1

Compound in assay [4]: COc1cc2nc(-c3cc(F)ccc3O)nc(N[C@@H]3CNC[C@H]3C(C)(C)O)c2cc1OC
In outline:
as §1

Compound in a further assay: COc1cc2ncnc(Nc3ccc(F)c(Cl)c3)c2cc1OCCCN1CCOCC1 [gefitinib]
In outline:
as §1

About 8,800 targets were measured; listed, in parts, are those with a hit and a random draw of the rest. About 0.5% of all pairs of compound and target were hits. A number with no mark means an inactive call.

UniProt Q9H582, sequence (Q9H582 whole entry, looked up): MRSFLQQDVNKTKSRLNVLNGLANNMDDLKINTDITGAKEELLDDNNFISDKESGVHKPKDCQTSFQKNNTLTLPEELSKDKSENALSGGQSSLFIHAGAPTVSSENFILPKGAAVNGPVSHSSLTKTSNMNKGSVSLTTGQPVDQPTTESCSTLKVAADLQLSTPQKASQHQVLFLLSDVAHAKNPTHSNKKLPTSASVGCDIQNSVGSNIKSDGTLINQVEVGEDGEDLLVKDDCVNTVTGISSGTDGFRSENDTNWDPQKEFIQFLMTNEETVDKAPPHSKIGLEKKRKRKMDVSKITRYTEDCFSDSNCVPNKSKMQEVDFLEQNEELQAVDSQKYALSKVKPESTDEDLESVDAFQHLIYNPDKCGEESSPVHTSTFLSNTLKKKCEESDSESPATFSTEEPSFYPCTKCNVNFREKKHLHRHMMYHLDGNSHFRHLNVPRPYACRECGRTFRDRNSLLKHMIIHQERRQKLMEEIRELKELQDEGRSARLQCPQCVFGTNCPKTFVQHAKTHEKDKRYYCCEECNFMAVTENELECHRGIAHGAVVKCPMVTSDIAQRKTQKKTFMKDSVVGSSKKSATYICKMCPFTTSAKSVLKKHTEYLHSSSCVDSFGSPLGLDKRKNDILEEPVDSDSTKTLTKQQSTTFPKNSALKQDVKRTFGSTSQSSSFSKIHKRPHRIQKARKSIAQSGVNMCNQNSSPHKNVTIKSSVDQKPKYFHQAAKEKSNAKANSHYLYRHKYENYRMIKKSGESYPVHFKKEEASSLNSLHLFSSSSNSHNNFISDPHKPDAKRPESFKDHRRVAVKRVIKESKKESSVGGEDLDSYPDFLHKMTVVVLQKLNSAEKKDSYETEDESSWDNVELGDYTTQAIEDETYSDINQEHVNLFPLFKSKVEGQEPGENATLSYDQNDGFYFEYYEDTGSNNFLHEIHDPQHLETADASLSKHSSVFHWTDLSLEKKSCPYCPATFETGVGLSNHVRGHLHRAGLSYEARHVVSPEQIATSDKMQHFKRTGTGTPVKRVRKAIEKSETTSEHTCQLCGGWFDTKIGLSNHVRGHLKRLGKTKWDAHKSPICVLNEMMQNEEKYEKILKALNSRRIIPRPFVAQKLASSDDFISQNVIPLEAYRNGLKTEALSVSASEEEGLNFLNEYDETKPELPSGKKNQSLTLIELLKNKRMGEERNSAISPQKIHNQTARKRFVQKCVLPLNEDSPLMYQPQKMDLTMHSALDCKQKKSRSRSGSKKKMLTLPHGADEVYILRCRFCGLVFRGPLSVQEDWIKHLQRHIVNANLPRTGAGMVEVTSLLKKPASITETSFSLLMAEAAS
UniProt Q15776, sequence (Q15776 whole entry, looked up): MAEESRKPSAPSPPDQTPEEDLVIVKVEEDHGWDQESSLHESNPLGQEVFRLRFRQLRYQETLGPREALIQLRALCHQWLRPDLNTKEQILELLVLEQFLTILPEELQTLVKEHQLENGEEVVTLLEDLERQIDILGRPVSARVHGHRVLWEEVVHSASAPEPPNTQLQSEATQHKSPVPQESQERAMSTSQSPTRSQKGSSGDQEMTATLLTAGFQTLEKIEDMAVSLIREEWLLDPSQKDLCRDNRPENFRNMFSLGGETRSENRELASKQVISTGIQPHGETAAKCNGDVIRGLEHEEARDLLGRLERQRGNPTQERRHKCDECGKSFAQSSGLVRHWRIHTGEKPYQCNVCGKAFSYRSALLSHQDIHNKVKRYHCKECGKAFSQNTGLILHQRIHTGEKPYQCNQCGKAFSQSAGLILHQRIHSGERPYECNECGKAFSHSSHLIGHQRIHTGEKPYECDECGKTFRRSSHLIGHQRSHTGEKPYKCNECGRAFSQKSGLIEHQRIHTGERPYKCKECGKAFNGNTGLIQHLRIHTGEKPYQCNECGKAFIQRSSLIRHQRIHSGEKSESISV
UniProt Q9Y5A6, sequence (Q9Y5A6 whole entry, looked up): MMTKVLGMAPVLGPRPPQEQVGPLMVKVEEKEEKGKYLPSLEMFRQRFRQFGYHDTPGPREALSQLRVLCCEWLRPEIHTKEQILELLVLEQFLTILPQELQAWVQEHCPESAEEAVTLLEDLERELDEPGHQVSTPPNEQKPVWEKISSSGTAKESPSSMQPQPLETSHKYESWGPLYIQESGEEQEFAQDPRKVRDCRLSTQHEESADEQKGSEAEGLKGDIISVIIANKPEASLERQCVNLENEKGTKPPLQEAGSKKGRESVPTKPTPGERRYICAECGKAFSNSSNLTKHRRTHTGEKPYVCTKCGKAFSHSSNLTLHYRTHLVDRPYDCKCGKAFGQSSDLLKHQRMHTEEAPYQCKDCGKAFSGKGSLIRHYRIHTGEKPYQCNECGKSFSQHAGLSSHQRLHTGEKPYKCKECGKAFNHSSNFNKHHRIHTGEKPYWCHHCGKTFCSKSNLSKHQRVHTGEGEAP
UniProt P30291, sequence (P30291 whole entry, looked up): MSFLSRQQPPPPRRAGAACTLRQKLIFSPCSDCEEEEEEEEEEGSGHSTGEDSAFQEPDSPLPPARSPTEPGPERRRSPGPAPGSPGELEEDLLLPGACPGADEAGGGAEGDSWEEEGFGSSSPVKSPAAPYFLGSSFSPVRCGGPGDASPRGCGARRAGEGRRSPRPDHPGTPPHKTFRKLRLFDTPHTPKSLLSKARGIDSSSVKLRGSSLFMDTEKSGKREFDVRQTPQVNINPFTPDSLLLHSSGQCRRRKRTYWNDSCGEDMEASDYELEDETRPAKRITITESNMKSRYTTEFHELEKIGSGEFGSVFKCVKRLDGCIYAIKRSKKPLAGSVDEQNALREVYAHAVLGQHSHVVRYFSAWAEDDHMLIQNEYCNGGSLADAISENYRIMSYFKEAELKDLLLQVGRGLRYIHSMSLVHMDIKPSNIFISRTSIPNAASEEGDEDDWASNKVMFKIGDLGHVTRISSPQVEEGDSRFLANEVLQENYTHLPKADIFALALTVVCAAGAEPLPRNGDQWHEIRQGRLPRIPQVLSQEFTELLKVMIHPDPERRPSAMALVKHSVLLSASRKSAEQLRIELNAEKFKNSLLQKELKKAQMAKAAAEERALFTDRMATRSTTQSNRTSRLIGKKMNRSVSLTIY

Consider ZSCAN21 (UniProt Q9Y5A6), for which the results for the log2 fold change (with alvocidib; in the assay with encorafenib; in assay [1]) were -0.11, 0.031 and 0.103, respectively.

With WEE1 (UniProt P30291), the log2 fold change was -0.194 in the assay with Tubastatin A; 0.498 (active) in [2]; 0.145 with defactinib; -0.072 in assay [3]; -0.035 in the assay with encorafenib; 0.11 in assay [1]. Also, the values for the log2 fold change (with alisertib; in [4]; in the assay with gefitinib) were 0.018, 0.055 and 0.129, respectively.

Take ZNF644 (UniProt Q9H582): the log2 fold change with alvocidib is 0.003; with Tubastatin A, -0.038; in assay [2], -0.058; with defactinib, 0.025; in assay [3], -0.02; with encorafenib it was 0.028. Also, the figures for the log2 fold change (in assay [1]; in the assay with alisertib; with gefitinib) were -0.011, -0.018 and -0.024, respectively.

Regarding ZKSCAN8 (UniProt Q15776), the log2 fold change with Tubastatin A was -0.053; in assay [2] it was 0.059; in the assay with defactinib, 0.037; in assay [3], 0.009; with encorafenib, 0.2; in assay [1] it was -0.206. Also, the log2 fold change in the assay with alisertib was -0.084; in assay [4], -0.001; with gefitinib, 0.
